Test results published in the supplement of paper PMC10849652.
About 7,900 targets were measured; listed, in parts, are those with a hit and a random draw of the rest. About 0.6% of all pairs of compound and target were hits.

Compound: CO[C@H]1C[C@@H]2CC[C@@H](C)[C@@](O)(O2)C(=O)C(=O)N2CCCC[C@H]2C(=O)O[C@H]([C@H](C)C[C@@H]2CC[C@H](n3cnnn3)[C@H](OC)C2)CC(=O)[C@H](C)/C=C(\C)[C@@H](O)[C@@H](OC)C(=O)[C@H](C)C[C@H](C)/C=C/C=C/C=C/1C [zotarolimus]
Test: log2 fold change, soluble protein after heating vs DMSO (PISA); higher = thermal stabilisation; K562 cells, 10 uM, 30 min; active = over 0.2 and 3.5 SD of the protein, either way, in both replicates (recomputed)
How it was run: (§1)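 For each measurement, 10 μM compound was applied for 30 min to K562 cells at 2×10^6 cells/mL. Aliquots were heated for 3 min across 48°C-58°C, pooled, and extracted in PBS with 0.5% NP-40 at 4°C; the supernatant after 21,000xg for 90 min was soluble protein. This was quantified by TMTpro 16plex LC-MS/MS with channel sums equalised, and thermal stability was reported relative to control samples from duplicates, on a log2 fold-change scale.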

Chain of UniProt P15559 (P15559 whole entry, looked up): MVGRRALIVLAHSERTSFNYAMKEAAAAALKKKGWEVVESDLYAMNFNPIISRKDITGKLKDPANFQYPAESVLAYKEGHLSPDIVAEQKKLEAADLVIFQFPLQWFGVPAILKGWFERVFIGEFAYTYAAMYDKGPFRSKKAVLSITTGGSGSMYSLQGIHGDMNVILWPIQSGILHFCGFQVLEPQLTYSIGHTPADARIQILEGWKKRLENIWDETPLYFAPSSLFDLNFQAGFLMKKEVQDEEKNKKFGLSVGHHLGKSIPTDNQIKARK
Chain of UniProt Q8NCE2 (Q8NCE2 whole entry, looked up): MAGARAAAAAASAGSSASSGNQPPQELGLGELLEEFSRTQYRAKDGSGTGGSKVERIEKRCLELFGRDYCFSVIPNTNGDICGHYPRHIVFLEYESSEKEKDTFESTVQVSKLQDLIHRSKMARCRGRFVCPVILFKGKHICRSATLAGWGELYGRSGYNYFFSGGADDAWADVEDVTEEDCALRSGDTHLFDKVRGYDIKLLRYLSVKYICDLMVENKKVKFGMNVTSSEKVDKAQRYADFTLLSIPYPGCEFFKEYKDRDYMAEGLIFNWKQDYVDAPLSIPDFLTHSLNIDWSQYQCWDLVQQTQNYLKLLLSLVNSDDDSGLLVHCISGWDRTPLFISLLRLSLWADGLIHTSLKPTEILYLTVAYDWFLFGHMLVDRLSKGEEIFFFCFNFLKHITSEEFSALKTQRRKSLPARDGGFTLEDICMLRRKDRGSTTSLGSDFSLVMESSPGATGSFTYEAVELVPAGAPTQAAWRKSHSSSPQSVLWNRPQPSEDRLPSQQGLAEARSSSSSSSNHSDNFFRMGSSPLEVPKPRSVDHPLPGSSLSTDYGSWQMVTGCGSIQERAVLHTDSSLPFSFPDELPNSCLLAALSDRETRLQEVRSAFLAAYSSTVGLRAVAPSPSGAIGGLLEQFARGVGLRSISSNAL
Chain of UniProt Q96I59 (Q96I59 whole entry, looked up): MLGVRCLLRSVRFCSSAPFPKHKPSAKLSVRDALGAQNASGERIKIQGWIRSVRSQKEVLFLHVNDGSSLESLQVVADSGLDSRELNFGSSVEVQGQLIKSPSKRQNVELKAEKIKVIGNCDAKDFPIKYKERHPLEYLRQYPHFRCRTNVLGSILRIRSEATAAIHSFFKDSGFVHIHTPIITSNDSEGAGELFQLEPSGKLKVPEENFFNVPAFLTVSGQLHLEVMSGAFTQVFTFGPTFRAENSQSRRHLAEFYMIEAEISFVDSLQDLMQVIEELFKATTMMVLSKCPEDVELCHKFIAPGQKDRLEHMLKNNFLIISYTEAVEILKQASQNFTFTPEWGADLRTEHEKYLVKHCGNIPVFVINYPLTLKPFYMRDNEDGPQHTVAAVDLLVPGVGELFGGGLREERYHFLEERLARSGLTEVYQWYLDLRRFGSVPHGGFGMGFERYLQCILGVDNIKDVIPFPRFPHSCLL
Chain of UniProt O75251 (O75251 whole entry, looked up): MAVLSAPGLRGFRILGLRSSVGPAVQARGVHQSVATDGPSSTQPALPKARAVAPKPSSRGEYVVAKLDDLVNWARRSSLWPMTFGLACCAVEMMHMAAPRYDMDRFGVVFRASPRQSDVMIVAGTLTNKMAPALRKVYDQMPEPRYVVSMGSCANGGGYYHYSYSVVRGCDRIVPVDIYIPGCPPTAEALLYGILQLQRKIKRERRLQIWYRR
Chain of UniProt Q9BZQ8 (Q9BZQ8 whole entry, looked up): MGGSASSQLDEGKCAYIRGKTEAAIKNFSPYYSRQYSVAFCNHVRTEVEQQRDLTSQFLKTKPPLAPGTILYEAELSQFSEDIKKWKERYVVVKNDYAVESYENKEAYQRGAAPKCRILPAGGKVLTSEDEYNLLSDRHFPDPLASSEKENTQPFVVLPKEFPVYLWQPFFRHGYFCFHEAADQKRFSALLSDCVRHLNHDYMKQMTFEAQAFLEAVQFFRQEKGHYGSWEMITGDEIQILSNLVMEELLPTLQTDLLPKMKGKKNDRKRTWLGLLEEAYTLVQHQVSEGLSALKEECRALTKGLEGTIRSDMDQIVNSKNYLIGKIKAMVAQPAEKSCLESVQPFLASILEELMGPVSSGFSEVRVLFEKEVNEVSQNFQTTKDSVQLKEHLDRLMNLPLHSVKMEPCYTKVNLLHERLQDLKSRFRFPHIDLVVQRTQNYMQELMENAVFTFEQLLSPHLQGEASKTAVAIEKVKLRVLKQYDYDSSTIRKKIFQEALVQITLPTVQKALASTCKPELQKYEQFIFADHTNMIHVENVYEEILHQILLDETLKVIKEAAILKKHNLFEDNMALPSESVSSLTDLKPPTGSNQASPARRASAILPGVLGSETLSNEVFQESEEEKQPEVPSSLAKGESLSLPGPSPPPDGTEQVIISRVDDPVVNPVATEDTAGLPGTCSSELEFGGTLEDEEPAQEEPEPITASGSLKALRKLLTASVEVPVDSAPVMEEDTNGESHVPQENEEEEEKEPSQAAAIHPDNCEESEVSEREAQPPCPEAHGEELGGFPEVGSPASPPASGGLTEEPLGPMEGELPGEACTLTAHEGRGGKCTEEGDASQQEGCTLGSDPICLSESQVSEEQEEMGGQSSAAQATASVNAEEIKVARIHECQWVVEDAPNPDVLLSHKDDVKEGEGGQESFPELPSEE
Chain of UniProt Q8TEM1 (Q8TEM1 whole entry, looked up): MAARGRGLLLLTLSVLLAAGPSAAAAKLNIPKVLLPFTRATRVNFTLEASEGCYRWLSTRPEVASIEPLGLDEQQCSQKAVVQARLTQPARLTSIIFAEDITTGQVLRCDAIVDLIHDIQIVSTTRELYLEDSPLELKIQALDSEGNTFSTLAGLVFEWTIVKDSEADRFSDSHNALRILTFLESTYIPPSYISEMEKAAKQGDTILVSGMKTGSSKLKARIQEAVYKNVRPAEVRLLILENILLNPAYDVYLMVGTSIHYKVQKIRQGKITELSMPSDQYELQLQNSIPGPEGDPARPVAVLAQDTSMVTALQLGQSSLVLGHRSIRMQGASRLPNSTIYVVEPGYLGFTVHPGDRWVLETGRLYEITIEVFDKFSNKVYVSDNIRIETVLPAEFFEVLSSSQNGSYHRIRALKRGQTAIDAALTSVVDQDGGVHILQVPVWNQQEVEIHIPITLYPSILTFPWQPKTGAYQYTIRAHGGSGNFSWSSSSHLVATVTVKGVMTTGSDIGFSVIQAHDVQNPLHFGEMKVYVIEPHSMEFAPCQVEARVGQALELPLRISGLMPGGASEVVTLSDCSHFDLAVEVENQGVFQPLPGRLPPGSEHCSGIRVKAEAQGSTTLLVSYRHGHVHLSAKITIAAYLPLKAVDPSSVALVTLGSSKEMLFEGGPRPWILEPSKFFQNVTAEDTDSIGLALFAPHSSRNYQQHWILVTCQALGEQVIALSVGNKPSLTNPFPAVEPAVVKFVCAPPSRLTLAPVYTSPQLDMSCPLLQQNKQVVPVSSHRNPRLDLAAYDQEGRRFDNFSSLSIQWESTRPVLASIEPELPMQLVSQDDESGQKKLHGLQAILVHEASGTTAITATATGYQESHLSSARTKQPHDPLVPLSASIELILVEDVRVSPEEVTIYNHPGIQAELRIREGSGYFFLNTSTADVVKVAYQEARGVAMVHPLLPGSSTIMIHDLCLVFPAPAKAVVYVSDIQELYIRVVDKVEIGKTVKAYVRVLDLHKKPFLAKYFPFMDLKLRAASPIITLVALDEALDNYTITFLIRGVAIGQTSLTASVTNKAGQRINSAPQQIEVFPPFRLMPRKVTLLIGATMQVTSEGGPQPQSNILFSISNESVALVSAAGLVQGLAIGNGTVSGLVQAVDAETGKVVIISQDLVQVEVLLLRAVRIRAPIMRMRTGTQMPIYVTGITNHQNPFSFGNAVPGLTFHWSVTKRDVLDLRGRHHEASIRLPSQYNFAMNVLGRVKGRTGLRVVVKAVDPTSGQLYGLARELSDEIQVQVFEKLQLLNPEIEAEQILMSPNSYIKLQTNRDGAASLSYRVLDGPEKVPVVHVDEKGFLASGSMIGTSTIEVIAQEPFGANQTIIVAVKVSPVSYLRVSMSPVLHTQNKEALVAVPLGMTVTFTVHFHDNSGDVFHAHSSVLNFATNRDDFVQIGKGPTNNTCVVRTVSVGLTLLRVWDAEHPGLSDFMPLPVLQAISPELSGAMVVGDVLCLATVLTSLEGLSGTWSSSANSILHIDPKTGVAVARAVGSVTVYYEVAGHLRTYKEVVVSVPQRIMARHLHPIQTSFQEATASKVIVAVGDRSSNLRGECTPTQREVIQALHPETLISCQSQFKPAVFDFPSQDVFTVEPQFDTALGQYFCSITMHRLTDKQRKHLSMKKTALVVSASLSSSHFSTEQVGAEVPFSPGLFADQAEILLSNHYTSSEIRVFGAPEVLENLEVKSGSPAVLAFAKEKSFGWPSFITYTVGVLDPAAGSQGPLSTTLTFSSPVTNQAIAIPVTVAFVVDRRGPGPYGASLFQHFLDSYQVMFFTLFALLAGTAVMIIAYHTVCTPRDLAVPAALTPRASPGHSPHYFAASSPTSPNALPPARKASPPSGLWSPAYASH
Chain of UniProt P56556 (P56556 whole entry, looked up): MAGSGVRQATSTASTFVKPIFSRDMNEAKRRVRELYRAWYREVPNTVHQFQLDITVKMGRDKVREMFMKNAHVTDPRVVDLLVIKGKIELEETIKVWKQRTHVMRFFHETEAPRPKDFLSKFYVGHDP
Chain of UniProt Q8WV92 (Q8WV92 whole entry, looked up): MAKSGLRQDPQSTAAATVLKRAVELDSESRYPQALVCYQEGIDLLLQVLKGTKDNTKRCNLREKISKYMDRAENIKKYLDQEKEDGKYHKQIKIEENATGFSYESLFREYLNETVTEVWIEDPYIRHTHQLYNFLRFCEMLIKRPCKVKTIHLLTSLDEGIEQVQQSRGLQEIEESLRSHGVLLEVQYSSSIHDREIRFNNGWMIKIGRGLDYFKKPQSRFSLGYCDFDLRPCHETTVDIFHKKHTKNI
Chain of UniProt Q96DE0 (Q96DE0 whole entry, looked up): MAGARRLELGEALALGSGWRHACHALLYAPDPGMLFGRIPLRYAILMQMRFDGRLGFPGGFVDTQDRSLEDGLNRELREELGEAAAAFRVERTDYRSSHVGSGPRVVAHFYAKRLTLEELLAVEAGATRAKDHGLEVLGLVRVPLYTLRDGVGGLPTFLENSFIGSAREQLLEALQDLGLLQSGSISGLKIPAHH

Target	log2 fold change
NDUFB8 (UniProt O95169)	-0.005 (inactive)
MRPS12 (UniProt O15235)	0.039 (inactive)
MKNK1 (UniProt Q9BUB5)	-0.022 (inactive)
NELFA (UniProt Q9H3P2)	-0.084 (inactive)
MRPS2 (UniProt Q9Y399)	-0.02 (inactive)
MRPS16 (UniProt Q9Y3D3)	0.04 (inactive)
NOP56 (UniProt O00567)	0.136 (inactive)
MITD1 (UniProt Q8WV92)	-0.068 (inactive)
NDUFS7 (UniProt O75251)	-0.036 (inactive)
NARS2 (UniProt Q96I59)	0.027 (inactive)
NDUFA6 (UniProt P56556)	0.05 (inactive)
NDUFA9 (UniProt Q16795)	0.008 (inactive)
NMNAT1 (UniProt Q9HAN9)	-0.023 (inactive)
NQO1 (UniProt P15559)	0.069 (inactive)
OTULIN (UniProt Q96BN8)	-0.024 (inactive)
NDUFB7 (UniProt P17568)	-0.03 (inactive)
MUL1 (UniProt Q969V5)	-0.064 (inactive)
MSTO1 (UniProt Q9BUK6)	-0.045 (inactive)
NSUN2 (UniProt Q08J23)	-0.046 (inactive)
MKRN2 (UniProt Q9H000)	-0.035 (inactive)

Target	log2 fold change
NFE2 (UniProt Q16621)	0.146 (inactive)
MRPS9 (UniProt P82933)	0.065 (inactive)
NCAPH (UniProt Q15003)	0.024 (inactive)
NGLY1 (UniProt Q96IV0)	-0.012 (inactive)
NUDT16 (UniProt Q96DE0)	0.1 (inactive)
NIBAN1 (UniProt Q9BZQ8)	0.028 (inactive)
NUP210 (UniProt Q8TEM1)	0.002 (inactive)
NMT1 (UniProt P30419)	0.042 (inactive)
MRPS35 (UniProt P82673)	0.051 (inactive)
OPA1 isoform 2 (UniProt O60313)	0.035 (inactive)
NA, A0A096LPI6	0.019 (inactive)
NOL7 (UniProt Q9UMY1)	-0.024 (inactive)
MRPS15 (UniProt P82914)	0.095 (inactive)
MXRA7 (UniProt P84157)	0.023 (inactive)
MPP1 (UniProt Q00013)	-0.027 (inactive)
MTMR14 (UniProt Q8NCE2)	-0.04 (inactive)
MRPS25 (UniProt P82663)	0.053 (inactive)
MMS19 isoform 8 (UniProt Q96T76)	0.037 (inactive)
NUDT21 (UniProt O43809)	0.013 (inactive)

Compound: COc1cc(C(=O)O)ccc1NC(=O)[C@@H]1N[C@@H](CC(C)(C)C)[C@](C#N)(c2ccc(Cl)cc2F)[C@H]1c1cccc(Cl)c1F [idasanutlin]
Test: as above
How it was run: as §1

Target	log2 fold change
NDUFB8 (UniProt O95169)	0.069 (inactive)
MRPS12 (UniProt O15235)	-0.162 (inactive)
MKNK1 (UniProt Q9BUB5)	-0.075 (inactive)
NELFA (UniProt Q9H3P2)	-0.117 (inactive)
MRPS2 (UniProt Q9Y399)	-0.054 (inactive)
MRPS16 (UniProt Q9Y3D3)	-0.348 (active)
NOP56 (UniProt O00567)	0.345 (inactive)
MITD1 (UniProt Q8WV92)	-0.058 (inactive)
NDUFS7 (UniProt O75251)	-0.112 (inactive)
NARS2 (UniProt Q96I59)	-0.072 (inactive)
NDUFA6 (UniProt P56556)	-0.383 (active)
NDUFA9 (UniProt Q16795)	-0.229 (active)
NMNAT1 (UniProt Q9HAN9)	0.154 (inactive)
NQO1 (UniProt P15559)	-0.085 (inactive)
OTULIN (UniProt Q96BN8)	-0.005 (inactive)
NDUFB7 (UniProt P17568)	-0.025 (inactive)
MUL1 (UniProt Q969V5)	-0.052 (inactive)
MSTO1 (UniProt Q9BUK6)	-0.08 (inactive)
NSUN2 (UniProt Q08J23)	0.021 (inactive)
MKRN2 (UniProt Q9H000)	0.147 (inactive)

Target	log2 fold change
NFE2 (UniProt Q16621)	0.023 (inactive)
MRPS9 (UniProt P82933)	-0.16 (inactive)
NCAPH (UniProt Q15003)	-0.046 (inactive)
NGLY1 (UniProt Q96IV0)	0.112 (inactive)
NUDT16 (UniProt Q96DE0)	-0.01 (inactive)
NIBAN1 (UniProt Q9BZQ8)	-0.007 (inactive)
NUP210 (UniProt Q8TEM1)	0.019 (inactive)
NMT1 (UniProt P30419)	-0.015 (inactive)
MRPS35 (UniProt P82673)	-0.168 (inactive)
OPA1 isoform 2 (UniProt O60313)	-0.105 (inactive)
NA, A0A096LPI6	-0.014 (inactive)
NOL7 (UniProt Q9UMY1)	0.157 (inactive)
MRPS15 (UniProt P82914)	-0.265 (inactive)
MXRA7 (UniProt P84157)	-0.066 (inactive)
MPP1 (UniProt Q00013)	0.069 (inactive)
MTMR14 (UniProt Q8NCE2)	0.02 (inactive)
MRPS25 (UniProt P82663)	-0.185 (inactive)
MMS19 isoform 8 (UniProt Q96T76)	-0.014 (inactive)
NUDT21 (UniProt O43809)	0.006 (inactive)
